The text below walks through data of ChEMBL document CHEMBL5606458, “ASAP - ZIKV NS2B-NS3 protease fluorescence single point” (2024).

As a reminder, the inhibition is the relative decrease from the control value, in per cent.

This assay concerns the target Nonstructural protein 3 (Zika virus) (UniProt A0A024AXB9).
Setting [1] is: PRVABC59, Concentration 15.0 uM, Number of replicates 1.0.
Where [2] appears, read: PRVABC59, Concentration 50.0 uM, Number of replicates 1.0.

Out of some 2,700 compounds screened, about 160 (5.9%) showed an effect of 50% or more. The sample as a whole holds a higher share of strong results than the screen did.

Sequence of Nonstructural protein 3 (Zika virus) (A0A024AXB9 as listed by the source): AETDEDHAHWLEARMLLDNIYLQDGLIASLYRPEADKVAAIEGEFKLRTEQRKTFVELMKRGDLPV

As for `Cc1cc(N)c2cc(Cl)cc(Cl)c2n1`, for the setting “PRVABC59, Concentration 99.9 uM, Number of replicates 2.0, Standard deviation 12.824277322413067 %”, the inhibition was -8.83%.
With `COC(=O)c1ccc(F)c(Cn2cc(C3CCNCC3)c(C)n2)c1`, the inhibition is 1.56% (PRVABC59, Concentration 49.5 uM, Number of replicates 2.0, Standard deviation 1.8234550992150553 %); 0.074% (PRVABC59, Concentration 99.01 uM, Number of replicates 2.0, Standard deviation 0.947622366220452 %); 3.65% (PRVABC59, Concentration 198.0 uM, Number of replicates 2.0, Standard deviation 0.08409628118336304 %).
With `COc1cc(COc2cc(C)nc3ncnn23)nc(N2CCNCC2)n1`, the inhibition was determined as 1.51% (PRVABC59, Concentration 49.5 uM, Number of replicates 2.0, Standard deviation 2.68247440066745 %); 0.374% (PRVABC59, Concentration 99.01 uM, Number of replicates 2.0, Standard deviation 1.6078501771858478 %); 1.09% (PRVABC59, Concentration 198.0 uM, Number of replicates 2.0, Standard deviation 1.0644090707345926 %).
As for `O=C(NCCCSc1ccccc1)c1cc(Cl)ccc1NS(=O)(=O)c1ccc(Oc2ccccc2Cl)cc1`, the inhibition under setting [1] was 21.8%.
In the case of `N#C[C@@H](NC(=O)c1cc(Cl)ccc1NS(=O)(=O)c1ccc(Oc2ccccc2Cl)cc1)c1ccc(F)cc1`, under setting [1], the inhibition came to 28.7%.
With `Cc1cc(CO)c2cccc(CC(=O)N(c3ncccn3)S(=O)(=O)c3ccc(N)cc3)c2n1`, the inhibition by setting is: (PRVABC59, Concentration 49.95 uM, Number of replicates 2.0, Standard deviation 0.08143445481880901 %) 93.4%; (PRVABC59, Concentration 99.9 uM, Number of replicates 2.0, Standard deviation 0.09670172922339526 %) 93.5%.
Regarding `Cc1cc(CO)c2cccc(Cc3cccc(C(=O)N(c4ncccn4)S(=O)(=O)c4ccc(N)cc4)c3)c2n1`, the inhibition (PRVABC59, Concentration 49.95 uM, Number of replicates 2.0, Standard deviation 0.9333358068338657 %) worked out at 1.86% and the inhibition (PRVABC59, Concentration 99.9 uM, Number of replicates 2.0, Standard deviation 0.5295896500552713 %) came to 17.8%.
For `Cc1cc(CO)c2cccc(Cc3ccccc3C(=O)N(c3ncccn3)S(=O)(=O)c3ccc(N)cc3)c2n1`, the inhibition (PRVABC59, Concentration 49.95 uM, Number of replicates 2.0, Standard deviation 0.5295893128804832 %) stood at 2.68% and the inhibition (PRVABC59, Concentration 99.9 uM, Number of replicates 2.0, Standard deviation 0.15206043463069627 %) came out at 8.61%.
On to `c1ccn2c(CNCC3CCOCC3)nnc2c1`, for which the inhibition reads like this: (PRVABC59, Concentration 49.5 uM, Number of replicates 2.0, Standard deviation 1.8796463523944162 %) -1.69%; (PRVABC59, Concentration 99.01 uM, Number of replicates 2.0, Standard deviation 2.0631141970669455 %) -2.09%; (PRVABC59, Concentration 198.0 uM, Number of replicates 2.0, Standard deviation 1.9030296768293513 %) -4.01%.
Consider `Cc1cc(Br)ccc1CNC(=O)c1cc(Cl)ccc1NS(=O)(=O)c1ccc(Oc2ccccc2Cl)cc1`, for which the inhibition under setting [1] is 27.2%.
On to `O=C(NCCc1nc(-c2ccc(Cl)cc2)no1)c1cc(Cl)ccc1NS(=O)(=O)c1ccc(Oc2ccccc2Cl)cc1`, for which the inhibition under setting [1] was 20.2%.
With `O=C(NCc1ccc(-c2ccccn2)cc1)c1cc(Cl)ccc1NS(=O)(=O)c1ccc(Oc2ccccc2Cl)cc1`, the inhibition under setting [1] was 31.7%.
With `COc1ccc(NC(C)=O)cc1NC(=O)c1cc(Cl)ccc1NS(=O)(=O)c1ccc(Oc2ccccc2Cl)cc1`, under setting [1], the inhibition was found to be 55%.
On the same count and under the same terms, as for `O=C(NCc1nc(-c2ccccn2)no1)c1cc(Cl)ccc1NS(=O)(=O)c1ccc(Oc2ccccc2Cl)cc1`, the figure is 54%.
Regarding `COc1c(Cl)cccc1NC(=O)c1cc(Cl)ccc1NS(=O)(=O)c1ccc(Oc2ccccc2Cl)cc1`, the inhibition under setting [1] stood at 38.1%.
Regarding `O=C(Nc1ccccc1Cc1ccccc1)c1cc(Cl)ccc1NS(=O)(=O)c1ccc(Oc2ccccc2Cl)cc1`, the inhibition under setting [1] is 55.2%.
For the compound `COc1cc(NC(=O)c2cc(Cl)ccc2NS(=O)(=O)c2ccc(Oc3ccccc3Cl)cc2)c(Cl)cc1Cl`, under setting [1], the inhibition amounted to 35%.
For `CNC(=O)c1ccccc1NC(=O)c1cc(Cl)ccc1NS(=O)(=O)c1ccc(Oc2ccccc2Cl)cc1`, the inhibition under setting [1] turned out to be 12.1%.
Turning to `O=C(Nc1ccc(SC(F)(F)F)cc1)c1cc(Cl)ccc1NS(=O)(=O)c1ccc(Oc2ccccc2Cl)cc1`, the inhibition under setting [1] worked out at 45.3%.
With `O=C(Nc1ccc(C(F)(F)F)cc1)c1cc(Cl)ccc1NS(=O)(=O)c1ccc(Oc2ccccc2Cl)cc1`, the inhibition under setting [1] worked out at 26.8%.
Regarding `O=C(Nc1ccccc1Sc1ccccc1)c1cc(Cl)ccc1NS(=O)(=O)c1ccc(Oc2ccccc2Cl)cc1`, the inhibition under setting [1] came out at 25.8%.
On to `O=C(Nc1ccc(OC(F)F)cc1)c1cc(Cl)ccc1NS(=O)(=O)c1ccc(Oc2ccccc2Cl)cc1`, for which the inhibition under setting [1] was determined as 57.7%.
In the case of `CN1C(=O)c2ccc(NC(=O)C3CCN(c4ccc(C=O)cc4)CC3)cc2C1=O`, under setting [2], the inhibition came to 28.5%.
For the compound `c1ccc2[nH]c(CC3CCN(c4ncnc5[nH]ccc45)CC3)nc2c1`, the inhibition by setting is: (PRVABC59, Concentration 49.5 uM, Number of replicates 2.0, Standard deviation 0.8729323765409018 %) -3.7%; (PRVABC59, Concentration 99.01 uM, Number of replicates 2.0, Standard deviation 2.6991147561762485 %) 1.52%; (PRVABC59, Concentration 198.0 uM, Number of replicates 2.0, Standard deviation 4.214592802372255 %) 7.18%.
In the case of `CC(CNC(=O)c1cc(Cl)ccc1NS(=O)(=O)c1ccc(Oc2ccccc2Cl)cc1)(c1ccccc1)c1ccccc1`, the inhibition under setting [1] was determined as 31.7%.
As for `COc1cccc(CCNC(=O)c2cc(Cl)ccc2NS(=O)(=O)c2ccc(Oc3ccccc3Cl)cc2)c1`, the inhibition under setting [1] was 27.6%.
For `O=C(c1cc(Cl)ccc1NS(=O)(=O)c1ccc(Oc2ccccc2Cl)cc1)N1CCN(c2ccccc2O)CC1`, the inhibition under setting [1] is -1.02%.
`C[C@@H](c1ccccc1)N(Cc1ccncc1)C(=O)C1CCN(c2ccc(C=O)cc2)CC1`: the inhibition under setting [2] turned out to be 21.5%.
Take `O=C(Nc1cc(Cl)c(F)cc1F)c1cc(Cl)ccc1NS(=O)(=O)c1ccc(Oc2ccccc2Cl)cc1`: the inhibition under setting [1] is 26.5%.
Consider `O=C(Nc1ccc2scnc2c1)c1cc(Cl)ccc1NS(=O)(=O)c1ccc(Oc2ccccc2Cl)cc1`, for which the inhibition under setting [1] amounted to 71.2%.
For `O=C(c1cc(Cl)ccc1NS(=O)(=O)c1ccc(Oc2ccccc2Cl)cc1)N1CCCN(CCCc2ccccc2)CC1`, under setting [1], the inhibition was determined as 11.4%.
Still for that read-out and setting: under `O=C(c1cc(Cl)ccc1NS(=O)(=O)c1ccc(Oc2ccccc2Cl)cc1)N1CCN(CCc2ccncc2)CC1` stands 6.55%.
Consider `O=C(c1cc(Cl)ccc1NS(=O)(=O)c1ccc(Oc2ccccc2Cl)cc1)N1CCN(CCc2ccccc2)CC1`, for which the inhibition under setting [1] was found to be 53.5%.
As to `O=C(Nc1ccc(I)cc1F)c1cc(Cl)ccc1NS(=O)(=O)c1ccc(Oc2ccccc2Cl)cc1`, the inhibition under setting [1] was 67.5%.
As to `O=C(Nc1ccc(Br)nc1)c1cc(Cl)ccc1NS(=O)(=O)c1ccc(Oc2ccccc2Cl)cc1`, the inhibition under setting [1] stood at 35.2%.
